Screen size: about 5,500 compounds; about 2,000 (36%) were called active. Not shown: some 18% with an inconclusive outcome. Rule as the data show it: active = normalized growth mostly below about 0.91 (no sharp cut-off); inconclusive = no clear call, values can overlap the other calls; inactive = mostly above about 0.92. The list shows a part of the results.
Experiment: chemical genetic growth profiling, strain panel (AID 1159580);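 also: tested at 20 µM; growth read once vehicle control cultures reached saturation at 30 °C; 1 = growth at the plate median or of vehicle wells; lower values mean less growth of the strain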
Settings: S. cerevisiae deletion strains, growth OD

Measured: normalized growth

CCCCCCCC/C=C/CCCCCCCCOP(=O)([O-])OCC[N+](C)(C)C
active: locus YAL021C, strain ccr4, stronger effect = lower value 0.0587 | locus YAL026C, strain drs2, stronger effect = lower value 0.0561 | locus YAL030W, strain snc1, stronger effect = lower value 0.053 | locus YBL061C, strain skt5, stronger effect = lower value 0.0558 | locus YBR009C, strain hhf1, stronger effect = lower value 0.0546 | locus YBR023C, strain chs3, stronger effect = lower value 0.0583 | locus YBR171W, strain sec66, stronger effect = lower value 0.0745 | locus YBR231C, strain swc5, stronger effect = lower value 0.0586 | locus YBR279W, strain paf1, stronger effect = lower value 0.0563 | locus YCL011C, strain gbp2, stronger effect = lower value 0.0519 | locus YCL016C, strain dcc1, stronger effect = lower value 0.0586 | locus YCL061C, strain MRC1, stronger effect = lower value 0.0589 | locus YCL069W, strain vba3, stronger effect = lower value 0.0556 | locus YCR088W, strain abp1, stronger effect = lower value 0.0562 | locus YDL005C, strain med2, stronger effect = lower value 0.0694 | locus YDL040C, strain nat1, stronger effect = lower value 0.0556 | locus YDR001C, strain nth1, stronger effect = lower value 0.0555 | locus YDR069C, strain doa4, stronger effect = lower value 0.0593 | locus YDR137W, strain rgp1, stronger effect = lower value 0.105 | locus YDR159W, strain sac3, stronger effect = lower value 0.0716 | locus YDR195W, strain ref2 0.0966 | locus YDR297W, strain sur2, stronger effect = lower value 0.0533 | locus YDR334W, strain swr1, stronger effect = lower value 0.0581 | locus YDR335W, strain msn5, stronger effect = lower value 0.0561 | locus YDR392W, strain spt3, stronger effect = lower value 0.0625 | locus YEL003W, strain gim4, stronger effect = lower value 0.0513 | locus YEL037C, strain rad23, stronger effect = lower value 0.0533 | locus YEL061C, strain CIN8 (second series), stronger effect = lower value 0.0564 | locus YER015W, strain faa2, stronger effect = lower value 0.0609 | locus YER016W, strain bim1, stronger effect = lower value 0.0567 | locus YER111C, strain swi4, stronger effect = lower value 0.0743 | locus YER155C, strain BEM2 (second series), stronger effect = lower value 0.0793 | locus YFR010W, strain ubp6, stronger effect = lower value 0.0589 | locus YGL167C, strain pmr1, stronger effect = lower value 0.0691 | locus YGL173C, strain kem1, stronger effect = lower value 0.0671 | locus YGL227W, strain vid30, stronger effect = lower value 0.0578 | locus YGL240W, strain doc1, stronger effect = lower value 0.0658 | locus YGL253W, strain hxk2, stronger effect = lower value 0.0494 | locus YHR013C, strain ard1, stronger effect = lower value 0.0918 | locus YHR027C, strain rpn1, stronger effect = lower value 0.0597 | locus YHR142W, strain chs7, stronger effect = lower value 0.0608 | locus YJL092W, strain hpr5, stronger effect = lower value 0.0556 | locus YJL095W, strain BCK1 (second series), stronger effect = lower value 0.0534 | locus YJL115W, strain asf1, stronger effect = lower value 0.0664 | locus YJL129C, strain trk1, stronger effect = lower value 0.0759 | locus YJL154C, strain vps35, stronger effect = lower value 0.0613 | locus YJL164C, strain tpk1, stronger effect = lower value 0.0536 | locus YJL166W, strain qcr8, stronger effect = lower value 0.0552 | locus YJL187C, strain SWE1, stronger effect = lower value 0.055 | locus YKL160W, strain elf1, stronger effect = lower value 0.0575 | locus YKR026C, strain gcn3, stronger effect = lower value 0.0565 | locus YKR091W, strain srl3, stronger effect = lower value 0.0556 | locus YLL001W, strain dnm1, stronger effect = lower value 0.0557 | locus YLL026W, stronger effect = lower value 0.0528 | locus YLL041C, strain sdh2, stronger effect = lower value 0.0534 | locus YLR027C, strain aat2, stronger effect = lower value 0.0482 | locus YLR221C, strain rsa3, stronger effect = lower value 0.0536 | locus YLR258W, strain gsy2, stronger effect = lower value 0.0544 | locus YLR262C, strain YPT6 (second series), stronger effect = lower value 0.0801 | locus YLR320W, strain mms22, stronger effect = lower value 0.066 | locus YLR342W, strain FKS1, stronger effect = lower value 0.0588 | locus YLR357W, strain rsc2, stronger effect = lower value 0.106 | locus YLR370C, strain arc18, stronger effect = lower value 0.056 | locus YLR384C, strain iki3, stronger effect = lower value 0.0574 | locus YML120C, strain ndi1, stronger effect = lower value 0.0534 | locus YMR058W, strain fet3, stronger effect = lower value 0.0555 | locus YMR125W, strain sto1, stronger effect = lower value 0.062 | locus YMR129W, stronger effect = lower value 0.0548 | locus YMR205C, strain PFK2, stronger effect = lower value 0.0726 | locus YMR231W, strain pep5, stronger effect = lower value 0.065 | locus YNL071W, strain lat1, stronger effect = lower value 0.0563 | locus YNL209W, strain ssb2, stronger effect = lower value 0.0577 | locus YNL248C, strain rpa49, stronger effect = lower value 0.0552 | locus YNL322C, strain KRE1 (second series), stronger effect = lower value 0.0595 | locus YNR049C, strain mso1, stronger effect = lower value 0.0525 | locus YOR001W, strain rrp6, stronger effect = lower value 0.0584 | locus YOR070C, strain gyp1, stronger effect = lower value 0.0589 | locus YOR080W, strain dia2, stronger effect = lower value 0.0596 | locus YOR083W, strain WHI5, stronger effect = lower value 0.0554 | locus YOR106W, strain vam3, stronger effect = lower value 0.0591 | locus YOR265W, strain rbl2, stronger effect = lower value 0.0537 | locus YOR270C, strain vph1, stronger effect = lower value 0.072 | locus YOR290C, strain snf2, stronger effect = lower value 0.0546 | locus YPL051W, strain arl3, stronger effect = lower value 0.0574 | locus YPL078C, strain atp4, stronger effect = lower value 0.058 | locus YPL106C, strain sse1, stronger effect = lower value 0.0823 | locus YPL240C, strain hsp82, stronger effect = lower value 0.054
